GluA2 TARP mod: modulators of GluA2-stargazin AMPA receptor complexes, primary screen, cell-based, membrane potential dye. calls only at 30 µM. 40,000 tested, 3.5% active. HEK293 GluA2+stargazin, membrane potential dye (FDSS), glutamate EC50; hits were called plate by plate, in both directions. AID 1259245, 2017. Voltage-dependent calcium channel gamma-2 subunit (Mus musculus) + Glutamate receptor 2 …;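 active means any of four per-well response measures lying three or more SD from its plate-wide compound average, in either direction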
Target sequence (O88602 whole entry, looked up): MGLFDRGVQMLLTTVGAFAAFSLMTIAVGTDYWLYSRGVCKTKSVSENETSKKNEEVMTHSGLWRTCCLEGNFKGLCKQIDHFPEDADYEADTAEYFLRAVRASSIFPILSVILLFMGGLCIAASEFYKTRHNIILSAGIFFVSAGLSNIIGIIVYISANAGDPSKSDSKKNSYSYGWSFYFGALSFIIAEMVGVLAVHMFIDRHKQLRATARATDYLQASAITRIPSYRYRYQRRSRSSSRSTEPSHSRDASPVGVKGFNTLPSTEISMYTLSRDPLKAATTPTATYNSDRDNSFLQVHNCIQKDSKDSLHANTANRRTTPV
Target sequence (P19491 whole entry, looked up): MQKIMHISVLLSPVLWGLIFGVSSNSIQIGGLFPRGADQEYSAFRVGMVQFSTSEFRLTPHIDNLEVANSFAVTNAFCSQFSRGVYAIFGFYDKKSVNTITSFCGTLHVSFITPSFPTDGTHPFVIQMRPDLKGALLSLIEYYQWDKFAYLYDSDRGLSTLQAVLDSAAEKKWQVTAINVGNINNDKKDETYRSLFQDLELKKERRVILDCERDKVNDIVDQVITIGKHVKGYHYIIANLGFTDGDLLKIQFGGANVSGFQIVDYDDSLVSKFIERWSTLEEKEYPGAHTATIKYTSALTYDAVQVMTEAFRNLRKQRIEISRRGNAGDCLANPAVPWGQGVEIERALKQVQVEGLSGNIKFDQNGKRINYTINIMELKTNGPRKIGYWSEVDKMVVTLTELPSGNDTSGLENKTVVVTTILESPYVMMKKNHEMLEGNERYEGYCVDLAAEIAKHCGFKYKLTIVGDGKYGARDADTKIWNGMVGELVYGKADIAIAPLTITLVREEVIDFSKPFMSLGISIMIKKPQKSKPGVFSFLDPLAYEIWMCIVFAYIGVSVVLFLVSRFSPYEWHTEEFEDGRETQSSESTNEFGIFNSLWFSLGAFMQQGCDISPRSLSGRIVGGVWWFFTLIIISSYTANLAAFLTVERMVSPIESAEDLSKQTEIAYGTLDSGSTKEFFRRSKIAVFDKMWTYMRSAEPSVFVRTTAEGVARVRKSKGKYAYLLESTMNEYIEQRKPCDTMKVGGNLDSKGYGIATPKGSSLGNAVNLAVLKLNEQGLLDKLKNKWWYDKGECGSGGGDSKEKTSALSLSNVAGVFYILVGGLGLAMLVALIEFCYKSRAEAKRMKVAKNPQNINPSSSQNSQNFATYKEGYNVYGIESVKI
GIRK2 activator: activators of NPY4-receptor-primed GIRK2 channels, summary, cell-based, HEK293, thallium flux. HEK293 GIRK2/NPY4 cells, thallium flux fluorescence. activation (% efficacy), % for hits at 37.5 µM. 34,000 tested, under 10 active. AID 1259324, 2017;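 active means primary screen hit, no activity in plain HEK293 cells, and in GIRK2-only cells above 5% efficacy rising with concentration; inactive means the rest, including fluorescent compounds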;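 further: efficacy is normalized control-subtracted fluorescence 15 s after thallium addition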
Of the large screens only hits and unclear results are named; the others gave an inactive call. The sample as a whole holds a higher share of hits than the screen did.

O=C(NCc1cccc2ccccc12)Nc1ccc(Cl)c(N2CCCS2(=O)=O)c1	GluA2 TARP mod active
Cn1c(=O)c2c(SCCO)ccnc2n(C)c1=O	none (no result: GIRK2 activator)
Cc1ccc(Cl)cc1NC(=O)Cn1c(=O)n(C2CC2)c(=O)c2nscc21	GluA2 TARP mod active
CCCCN1C(=O)CCc2cc(NC(=O)c3ccc4c(c3)OCO4)ccc21	none
Cn1c(=O)c2cc(C(=O)Nc3ccccc3F)sc2n(C)c1=O	GluA2 TARP mod active
CCc1ccccc1-n1c(-c2ccccc2)cn2c3c(=O)n(CCOC)c(=O)n(C)c3nc12	GluA2 TARP mod active (no result: GIRK2 activator)
COc1ccc(S(=O)(=O)CC(=O)Nc2ccc3c(c2)C(=O)NC3=O)cc1	none
CC(=O)NS(=O)(=O)c1ccc(NC(=O)c2csc(-c3cnccn3)n2)cc1	GluA2 TARP mod active
N=c1c(C(=O)NC2CCCC2)cc2c(=O)n3ccccc3nc2n1C1CCCC1	GluA2 TARP mod active
COc1cccc(CNC(=O)Cc2csc(NC(=O)C3CCC(=O)N3)n2)c1 (centres undefined)	none
O=C(NCc1cccs1)Nc1ccc(Cl)c(N2CCCS2(=O)=O)c1	none
O=C(CCCNS(=O)(=O)c1ccc(Cl)cc1)NCc1ccccc1	none
Cc1ccc(S(=O)(=O)N2CCC(C(=O)Nc3nc(-c4ccc(Cl)cc4)cs3)CC2)cc1	none (no result: GIRK2 activator)
CC(=O)N1CCN(c2nnc(SCC(=O)Nc3cc(C)on3)s2)CC1	none
COc1ccc(C(=O)N2CCN(c3ccc(Nc4cccnc4)nn3)CC2)cc1OC	none
Cc1cc(C)c(S(=O)(=O)N2CCCOC2CNC(=O)C(=O)NCCCN2CCOCC2)c(C)c1 (centres undefined)	none (no result: GIRK2 activator)
CC(C)N(CC(O)CN1C(=O)NC(C)(C)C1=O)C(C)C (centres undefined)	none (no result: GIRK2 activator)
COc1ccc(NC(=O)Cn2ccc3ccn(Cc4ccccc4C)c3c2=O)cc1	none (no result: GluA2 TARP mod)
C=CCN1C(=O)/C(=C\C=C2/SCCN2C)SC1=S	GluA2 TARP mod active (no result: GIRK2 activator)
COc1ccc(Cl)cc1S(=O)(=O)NCC1CCN(C(=O)Nc2ccc(F)cc2)CC1	GluA2 TARP mod active
COc1cccc2cc(C(=O)NCC3CCN(C(=O)/C=C/c4ccco4)CC3)oc12	none
CCOC(=O)c1sc2cccc(F)c2c1S(=O)(=O)Nc1cc(Cl)c(OC)cc1OC	GluA2 TARP mod active (no result: GIRK2 activator)
CC(C)S(=O)(=O)c1ccc(C(=O)Nc2nc3c(s2)CSc2ccccc2-3)cc1	none
CN(C)CCN1CC(C(N)=O)CC1=O (centres undefined)	none
C=CCN1CC(c2nc3ccccc3n2Cc2ccc(C)cc2)CC1=O (centres undefined)	none (no result: GIRK2 activator)
COCCNS(=O)(=O)c1ccc(OC)c(N(C)S(=O)(=O)c2ccc(C)cc2)c1	none (no result: GIRK2 activator)
CCSc1nnc(NC(=O)Cn2c(-c3cnccn3)nc3ccccc32)s1	none
CN(C(=O)Cn1cnc2c(-c3ccccc3)csc2c1=O)c1ccc(F)cc1	none
N#Cc1c(NC(=O)c2cc3ccccc3o2)sc2c1CCN(Cc1ccccc1)C2	GluA2 TARP mod active (no result: GIRK2 activator)
CCOc1ccc2ccccc2c1C(=O)NCc1ccsc1	GluA2 TARP mod active
Nc1nc2ccc(OC(F)(F)F)cc2s1	GluA2 TARP mod active
CCn1nccc1C(=O)Nc1nnc(-c2ccc(OC)cc2OC)o1	GluA2 TARP mod active
CCOC(=O)c1csc(NC(=O)c2ccc(=O)n(Cc3cccc(F)c3)n2)n1	GluA2 TARP mod active
O=C(NCCOc1cccc(C(F)(F)F)c1)c1ccc(Cl)c([N+](=O)[O-])c1	none
COc1ccc(-c2nnc(NC(=O)c3ccc(S(=O)(=O)C(C)C)cc3)o2)cc1OC	GluA2 TARP mod active
O=C(CCCS(=O)(=O)c1ccccc1)Nc1cccc(-c2nc3ccccc3o2)c1	none
CCC(=O)Nc1nnc(-c2ccc3c(c2)CCCC3)o1	none
CC(C)N1CCc2c(sc(NC(=O)c3ccn(C)n3)c2C(N)=O)C1	none
NC(=O)C1CCN(C(=O)Cc2cc(-c3cc4ccccc4o3)on2)CC1	GluA2 TARP mod active
CCCN(CCC)S(=O)(=O)c1ccc(C(=O)Nc2ccccc2OC)cc1	GluA2 TARP mod active (no result: GIRK2 activator)
Cn1c(=O)c2cc(C(=O)NCCCN3CCCC3=O)sc2n(C)c1=O	GluA2 TARP mod active
Cc1ccc2nc(NC(=O)c3ccc(=O)n(Cc4cccc(F)c4)n3)sc2c1	none
COc1cccc2cc(C(=O)CS(=O)(=O)c3ccccc3)c(=O)oc12	GluA2 TARP mod active (no result: GIRK2 activator)
O=C(Nc1nnc(Cc2cccs2)o1)c1ccco1	none
COC(=O)N1CCC(CNC(=O)C(=O)NCCc2ccccc2)CC1	none
CCN1CCc2c(sc(NC(=O)c3ccc(OC)c(OC)c3)c2-c2nc3ccccc3s2)C1	GluA2 TARP mod active (no result: GIRK2 activator)
CN(c1ccsc1C(=O)Nc1ccc(F)c(F)c1)S(=O)(=O)c1ccccc1	none
CC1=NN(c2ccccc2)C(=O)C1C(=O)c1ccc(S(=O)(=O)N(C)C)cc1 (centres undefined)	none
O=C(Nc1ccc(SCC(=O)N2CCc3ccccc32)nn1)c1cccs1	none
CCOc1ccc(S(=O)(=O)Nc2cc(Cl)ccc2O)cc1C	none
O=C(c1ccco1)N1CCc2ccc(NS(=O)(=O)c3ccc(Cl)s3)cc21	none
O=S(=O)(c1ccc(F)cc1)N1CCN(c2ccc3nnc(-c4ccco4)n3n2)CC1	GluA2 TARP mod active
Cc1ccc(S(=O)(=O)c2[nH]c(-c3ccccc3)nc2SCC(=O)Nc2nccs2)cc1	none
O=C(/C=C/c1cccs1)Nc1ncc(Cc2ccccc2F)s1	none
CC(=O)N(Cc1cc2cc(C)ccc2[nH]c1=O)c1ccc(C)c(C)c1	none (no result: GIRK2 activator)
COc1ccc(C(CNC(=O)C(=O)Nc2ccccc2Cl)N2CCOCC2)cc1 (centres undefined)	none (no result: GluA2 TARP mod)
COc1ccc(S(=O)(=O)NCC2COC3(CCCCC3)O2)cc1C (centres undefined)	none
Cn1c(=O)c2cc(C(=O)NCC3CCCO3)sc2n(C)c1=O (centres undefined)	none
Cc1ccc(Nc2cc(C)nc(Nc3ccc(NC(=O)c4ccc5c(c4)OCO5)cc3)n2)cc1	none (no result: GIRK2 activator)
O=C(c1cc2ccccc2oc1=O)N1CCC(Cn2cnc3ccccc32)CC1	none
O=C(CSCc1ccccc1)N1CCN(Cc2nnnn2-c2ccc(F)c(F)c2)CC1	GluA2 TARP mod active
O=C(NCc1cccs1)c1coc(NC(=O)c2ccco2)n1	GluA2 TARP mod active
O=[N+]([O-])c1ccc(NS(=O)(=O)c2ccc3ccccc3c2)cc1	GluA2 TARP mod active (no result: GIRK2 activator)
Cc1ccccc1C(=O)N1CCN(c2ncnc3c2nnn3-c2ccc(Cl)cc2)CC1	none (no result: GIRK2 activator)
CC(=O)N1CC(C(=O)Nc2cc(C)ccn2)C1	none
COc1ccc2sc(=NC(C)=O)n(CCSC)c2c1	none (no result: GIRK2 activator)
O=C(Nc1cccc(-c2cnc3n2CCC3)c1)c1ccc2nc[nH]c2c1	GluA2 TARP mod active
CSc1ccccc1NC(=O)c1ccc(=O)n(Cc2cc(C)ccc2C)c1	GluA2 TARP mod active
COc1cc(OC)cc(C(=O)Nc2nnc(-c3ccc(OC)cc3OC)o2)c1	none (no result: GIRK2 activator)
CCOc1ccc2ccccc2c1C(=O)NCC(C)(O)c1ccccc1 (centres undefined)	none (no result: GluA2 TARP mod)
CN(CCCC(N)=O)S(=O)(=O)c1ccc2c(c1)C(=O)c1ccccc1C2=O	GluA2 TARP mod active (no result: GIRK2 activator)
COc1ccc2nc(C)n(-c3ccc(C(=O)O)cc3)c(=O)c2c1	none (no result: GIRK2 activator)
CC(=O)N1CCc2ccc(NC(=O)c3ccno3)cc21	GluA2 TARP mod active
CCc1ccc(S(=O)(=O)N2CCN(c3ccc4nnc(-c5ccco5)n4n3)CC2)cc1	none
CC1CCCN(S(=O)(=O)c2ccc3ccccc3c2)C1 (centres undefined)	none (no result: GIRK2 activator)

Source: PubChem
